Bioassay records as filed in PubChem BioAssay.
PrPC TRFRET – reduces human prion protein on the cell surface; P04156; cell surface PrPC, TR-FRET read-out; inhibition, % at 13.8 µM; actives 0.43% (n = 370,000); AID 720596; in the data active means inhibition above about 24%
Y pestis TopoI – Y. pestis Topo-I inhibition via cleavage products; Y. pestis Topo-I cleavage product accumulation, plate reader; activity, % at 10 µM; actives 0.064% (n = 360,000); in the data active means activity above about 50%, passing the limit was not always enough
PrP 5UTR inh – suppresses PrP 5' UTR mRNA reporter expression. AID 488862. inhibition, % (no concentration beside the values). actives 0.35% (n = 340,000). cell-based PrP 5' UTR mRNA reporter, plate reader; in the data active means inhibition above about 52%
Mtb hypoxia rep – Mtb hypoxia fluorescent reporter inhibition. M. tuberculosis hypoxia-regulated fluorescent reporter, fluorescence. fluorescence inhibition, % (test concentration not listed). actives 0.1% (n = 300,000); in the data active means fluorescence inhibition mostly above about 23%, no sharp cut-off; inactive means mostly below about 17%
Mtb FBA inh – Mtb fructose-bisphosphate aldolase inhibition | P9WQA3 | purified M. tuberculosis FBA, fluorescence read-out | inhibition, % at 1 µM | actives 2.3% (n = 360,000)
Target sequence (P9WQA3 whole entry, looked up): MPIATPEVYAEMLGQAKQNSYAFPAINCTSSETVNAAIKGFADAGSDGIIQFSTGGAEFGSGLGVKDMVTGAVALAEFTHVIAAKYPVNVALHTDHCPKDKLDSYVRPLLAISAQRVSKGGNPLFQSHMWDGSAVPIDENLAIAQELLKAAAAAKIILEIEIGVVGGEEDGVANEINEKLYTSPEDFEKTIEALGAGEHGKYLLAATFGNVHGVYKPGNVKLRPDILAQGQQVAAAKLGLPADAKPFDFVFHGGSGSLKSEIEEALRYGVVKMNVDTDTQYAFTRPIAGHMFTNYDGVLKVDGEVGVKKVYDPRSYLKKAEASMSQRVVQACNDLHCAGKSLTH
GDH-TPI counter-1 – GDH-TPI coupled enzyme inhibition counter-screen; GDH-TPI coupled enzyme counterscreen, NADH absorbance; inhibition, % at 4.8 µM; actives 1.2% (n = 360,000); in the data active means inhibition above about 30%
Mtb FBA confirm – Mtb FBA inhibition, confirmed; shares compounds with Mtb FBA inh; purified M. tuberculosis FBA, fluorescence read-out; inhibition, % at 1 µM; actives 78% (n = 5,600); AID 651616
GDH-TPI counter-2 – GDH-TPI inhibition counter-screen for FBA inhibitors; GDH-TPI coupled enzyme counterscreen, fluorescence; inhibition, % at 1 µM; shares compounds with Mtb FBA inh; actives 81% (n = 5,600); in the data active means inhibition above about 10%
Numbers stand for hits; 0 = inactive; - = not tested or not shown; + = active, no number. In the library only some 3.8% were active in any assay of this set; here they are far more common. Unless noted, no stated cut-off is given here; in the data, active means inhibition above about 27%; inactive means the rest.

SMILES | PrPC TRFRET | Y pestis TopoI | PrP 5UTR inh | Mtb hypoxia rep | Mtb FBA inh | GDH-TPI counter-1 | Mtb FBA confirm | GDH-TPI counter-2
CC(=O)CC1c2ccccc2S(=O)(=O)N1c1ccccc1 (stereo unspecified) | - | - | - | 0 | - | - | - | -
Nc1cc(Cl)ccc1C(=O)OCC(=O)NC1CCS(=O)(=O)C1 (stereo unspecified) | 0 | 0 | 0 | - | 52.0 | 0 | 169.7 | 158.4
Cc1nnc(NN=Cc2ccc(O)c([N+](=O)[O-])c2)[nH]c1=O | - | - | - | 0 | - | - | - | -
COc1cc(NC(=O)Nc2ccc(Cl)c(Cl)c2)c(C(=O)O)cc1OC | 0 | 0 | 0 | 0 | 104 | 0 | 49 | 47
CCOC(=O)[C@]12Cc3cc(Cl)ccc3[C@H]1N(Cc1ccccc1)C(=O)c1cc(OC)ccc12 | 0 | - | - | - | - | - | - | -
COc1ccc(-c2cc(=O)oc3cc(OC(=O)C4CCCCC4)c(Cl)cc23)cc1 | 0 | 0 | 0 | 0 | 45 | 0 | 46 | 42
Clc1nc(Oc2ccccc2)nc(-c2cn(-c3ccccc3)c3ccccc23)n1 | 0 | 0 | 0 | 0 | 56 | 0 | 45 | 40
COC(=O)c1cc(-c2ccc(OC)cc2F)nc2nc(SC)[nH]c(=O)c12 | 0 | 0 | 0 | 0 | 27 | 0 | + | +
Cc1ccc(CNC(=O)CN(Cc2cccs2)C(=O)C2(C)CC(=O)N=C3C=CC=CN32)cc1 (stereo unspecified) | 0 | 0 | 0 | 0 | 80 | 0 | 51 | 39
O=C(Nc1ncn[nH]1)c1ccccc1O | 0 | 0 | 0 | 0 | 56 | 0 | + | +
COC(=O)c1ccc(C(O)C(C)C(=O)CC(=O)OC(C)(C)C)cc1 (stereo unspecified) | - | - | - | 0 | - | - | - | -
COc1cc2c3nnc(-c4ccccc4)c-3cn(Cc3ccc(F)cc3)c2cc1OC | 0 | 0 | 0 | 0 | 32 | 0 | 127 | 94
CC(OC(=O)c1ccccc1NCCO)C(=O)Nc1ccc(S(=O)(=O)N2CCOCC2)cc1 (stereo unspecified) | 0 | 0 | 0 | 0 | 57 | 0 | 58 | 54
COC(=O)CC=CC(C)C(C=NOC(C)c1cn(C(CO)Cc2ccccc2)nn1)NS(=O)(=O)c1ccc(C)cc1 (stereo unspecified) | - | - | - | 0 | - | - | - | -
Cc1cc(OC(=O)c2ccco2)c2c3c(c(=O)oc2c1)CCC3 | 0 | 0 | 0 | 0 | 0 | 0 | - | -
O=C1c2ccccc2NC(c2ccc(F)cc2)N1Cc1ccco1 (stereo unspecified) | 0 | 0 | 0 | - | 49 | 0 | 85 | 61
N#Cc1nc(-c2ccco2)oc1N1CCC(Cc2ccccc2)CC1 | 0 | 0 | 0 | 0 | 30 | 0 | 0 | 0
CC(C(=O)NCc1ccccc1)C1C[C@]1(C)C(NC(=O)OCc1ccccc1)c1ccccc1 (stereo partly specified) | - | - | - | 0 | - | - | - | -
Cc1nc2nc[nH]c2cc1Br | 0 | 0 | 0 | 0 | 0 | 0 | - | -
CCOC(=O)COc1ccc2c3c(c(=O)oc2c1)CCCC3 | 0 | 0 | 0 | 0 | 32 | 0 | + | 182
O=c1cc(O)c2ccc(O)cc2o1 | 0 | 0 | 0 | - | 0 | 0 | - | -
CNc1ccc2ncc(-c3ccc(OC)c(OC)c3)n2n1 | 0 | 0 | - | - | 44 | 0 | 0 | 0
Cc1[nH]c2ccccc2c1/C=N/n1cnnc1 | 0 | 0 | 0 | - | 0 | 0 | - | -
CC(C)Cn1c(/C=C/c2ccco2)nc2ccccc21 | 0 | 0 | 0 | 0 | 0 | 0 | - | -
Cn1c(-c2cccc(F)c2)nc2c1c(=O)[nH]c(=O)n2Cc1ccccc1 | 0 | 0 | 0 | 0 | 28 | 0 | 0 | 0
SMILES | PrPC TRFRET | Y pestis TopoI | PrP 5UTR inh | Mtb hypoxia rep | Mtb FBA inh | GDH-TPI counter-1 | Mtb FBA confirm | GDH-TPI counter-2
Cc1ccccc1-c1nc(C#N)c(N2CCC(C)CC2)o1 | 0 | 0 | 0 | 0 | 48 | 0 | 51 | 46
CCCCCCCCCCCC(=O)NN=Cc1ccco1 | - | - | - | 0 | - | - | - | -
CCO[C@H]1OC(C(=O)NCc2nc3ccccc3[nH]2)=C[C@@H](C)[C@@H]1CCCO | 0 | 0 | 0 | 0 | 0 | 0 | - | -
CCN(CC)Cc1c(C(=O)NN=Cc2cccnc2)nnn1-c1nonc1N | - | - | - | 0 | - | - | - | -
C/C(C=NNc1nc(N2CCCCC2)nc(N2CCCCC2)n1)=C/c1ccccc1 | - | - | - | 0 | - | - | - | -
COc1ccc2c(c1)OC(c1cccc(C(F)(F)F)c1)C(O)C2=O (stereo unspecified) | - | - | - | 0 | - | - | - | -
CC(O)c1cc2c(cc1NC(=O)c1cnn3c1NC(c1ccco1)CC3C(F)(F)F)OCO2 (stereo unspecified) | 0 | 0 | 0 | - | 48 | 0 | 57 | 55
N#Cc1ccccc1NC(=O)c1ccccc1OCC(=O)Nc1ccc2c(c1)oc1ccccc12 | 0 | 0 | 0 | 0 | 0 | 0 | - | -
CC(=O)c1ccc(NC(=S)Nc2cccc3ccccc23)cc1 | 0 | 0 | 0 | 0 | 53 | 0 | 76 | 60
CCCNC(=O)N1C2CCC1C(C(=O)OC)=C(c1ccc(S(C)(=O)=O)cc1)C2 (stereo unspecified) | - | - | - | 0 | - | - | - | -
CCNC(=O)C(=Cc1cccc([N+](=O)[O-])c1)NC(=O)c1ccc(C)cc1 | - | - | - | 0 | - | - | - | -
CC(Oc1ccc(Cl)cc1)c1ccc(C#N)c(=O)[nH]1 (stereo unspecified) | 0 | 0 | 0 | 0 | 34 | 0 | 123 | 97
CC(C)c1cc(Cn2c3ccccc3c(=O)n2C(C)CBr)on1 (stereo unspecified) | 0 | - | - | - | 95.7 | - | 69.8 | 45.8
Cc1c(C2C(CC#N)C2(C)C)c2ccccc2n1C (stereo unspecified) | - | - | - | 0 | - | - | - | -
O=C(COc1ccc2ccc(=O)oc2c1)N1CCC(C(=O)O)(c2ccccc2)CC1 | 0 | 0 | 0 | - | 27.1 | 0 | + | +
Cc1cc(C)c(S(=O)(=O)Nc2ccc(N3CCOCC3)cc2)c(C)c1 | 0 | 0 | 0 | 0 | 0 | 0 | - | -
CCNC(=S)Nc1ccc2c(c1)c(=O)n(C)n2-c1cc(C)cc(C)c1 | 0 | 0 | - | - | 0 | 0 | - | -
COc1ccc(OC)c(/C=N\NC(=O)c2c(C)nc3cc(C)ccn23)c1 | 0 | 0 | 0 | - | 60 | 0 | + | +
Cc1ccccc1CNC(=O)C1CCCN(c2nnc(C)c3c(C)n(-c4ccccc4)nc23)C1 (stereo unspecified) | 0 | 0 | 0 | 0 | 28 | 0 | 111 | 105
COc1ccc(C=NNC(=O)c2cccc([N+](=O)[O-])c2)cc1OC(=O)c1ccc(C)cc1 | - | - | - | 0 | - | - | - | -
Nc1ccc2nn(-c3cc([N+](=O)[O-])ccc3O)nc2c1 | 0 | 0 | 0 | 0 | 0 | 0 | - | -
Cn1cc(-c2cccc(C(F)(F)F)c2)cc(C#N)c1=O | 0 | 0 | 0 | 0 | 45.6 | 0 | 93.9 | 61.8
CCN(CC)S(=O)(=O)c1cccc(C(=O)N/N=C/c2ccc(N3CCOCC3)cc2)c1 | 0 | 0 | 0 | - | 28 | 0 | 0 | 0
CC(=NOCC(=O)OCC(=O)N(C)c1ccccc1)c1ccc2c(c1)OCO2 | - | - | - | 0 | - | - | - | -
